Results as given in PubChem BioAssay.
The source made the active and inactive calls.

assay: E. coli acrAB mutant growth effects, primary screen, E. coli filamentation inducers, strain DRC39, OD650, 24 h (AID 1178); details: higher = more signal, called active from +8 up or from −8 down;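 further: growth measured as culture turbidity by optical density at 650 nm; test concentration not given here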

z-score, inactive:
O=C1c2ccccc2[C@@]2(Cc3ccccc3N(Cc3ccccc3)C2=O)[C@H](c2ccc(CO)cc2)N1Cc1ccccc1 -0.0466, CCOC(=O)C[C@H]1[C@H](OC(=O)Cc2ccc3c(c2)OCO3)[C@@H](NC(=O)c2ccccc2)c2cc(OCCCO)ccc2N1C(=O)Cc1ccc(OC)cc1 1.68, CCOC(=O)C[C@H]1[C@H](OC(=O)c2ccc(-c3ccccc3)cc2)[C@@H](NC(=O)CC(C)C)c2cc(OCCCO)ccc2N1C(=O)Cc1ccc(OC)cc1 -0.181, CC(C)CNC(=O)[C@@H]1c2ccccc2C(=O)N(C2Cc3ccccc3C2)[C@H]1c1ccc(CO)cc1 0.725, C=C(COC)C(=O)CC[C@@H](OC(C)=O)c1ccc(OCCO)cc1 -0.623, COCCOC(=O)N1C(=O)[C@@]2(c3cc(C#CC4(O)CCCCCC4)ccc31)[C@H](c1ccc(OCCO)cc1)N1[C@H](c3ccccc3)[C@H](c3ccccc3)OC(=O)[C@H]1[C@@H]2C(=O)N1CCCCCCC1 -2.2, [N-]=[N+]=NCc1ccccc1C[C@]1(C(=O)O)COC(c2ccc(OCCCO)cc2)=N1 -0.149, N[C@@H](Cc1ccccc1)Cn1cc(C2(O)CCCCC2)nn1 -0.0019, Cc1ccc(F)cc1S(=O)(=O)N[C@@H]1CCN(Cc2ccc3[nH]ccc3c2)C1 -1.37, COCCOC(=O)N1C(=O)[C@@]2(c3cc(C#CC4=CCCCC4)ccc31)[C@H](c1ccccc1OCCO)N1[C@H](c3ccccc3)[C@H](c3ccccc3)OC(=O)[C@H]1[C@@H]2C(N)=O 0.484
